Assay results as given in ChEMBL document CHEMBL3988442, “University of Dundee, Small-Polar-MMV Screening Library” (2021).
Among all 48,000 compounds or so, about 13,000 (27%) showed an effect of 50% or more. The list shows a part of the results.

These compounds were tested on Wolbachia pipientis (assay: Anti-Wolbachia Cell-Based Screen). Conditions: 5 µM.
Format: functional
Design: scale not given: in the data most compounds retested in dose-response had high values

| SMILES | Percent Effect |
| --- | --- |
| CCc1cc(C(=O)N2CCC3(CCCN(CC4CC4)C3=O)C2)cs1 (stereo not drawn) | 55.55% |
| Cc1nc(CN2CCCC3(CCN(c4cnn(C)c4)C3=O)C2)cs1.O=C(O)C(F)(F)F (stereo not drawn) | 93.19% |
| CCN1CCN(c2ccc(CNC(=O)c3ccc(Cl)o3)cn2)CC1 | 4.733% |
| Cc1ccc(OCCN(C)Cc2ccc(S(=O)(=O)N(C)C)o2)cc1 | 101.9% |
| CC(NC(=O)N(C)Cc1ccc(Cl)s1)c1ccccn1 (stereo not drawn) | 6.324% |
| C[S+]([O-])CCCNCc1cc(F)ccc1Br (stereo not drawn) | 11.95% |
| Cc1cc(CNC(=O)NCc2cccs2)ccc1S(C)(=O)=O | -12.59% |
| CCCn1ncc(CN2C[C@@H]3CCCN3C[C@@H]2CCSC)c1C | -13.92% |
| Cc1ccoc1C(=O)N1CCCC2(CCCN2S(C)(=O)=O)C1 (stereo not drawn) | -9.811% |
| O=C(C1CCC1)N1CCN(C(=O)c2cnccn2)[C@H]2CS(=O)(=O)C[C@H]21 | -11.57% |
| COc1cccc(N2CCC(N3C[C@@H](NC(C)=O)[C@H](C(C)C)C3)CC2)c1 | 4.736% |
| CCC[C@@H]1CN(C(=O)c2cc(-c3cccs3)n(C)n2)C[C@H]1N(C)C | 95.7% |
| CCC(NC(=O)C1CCN(S(C)(=O)=O)CC1)c1ccc(OC)c(OC)c1 (stereo not drawn) | -10.24% |
| CC(C)(C)CN[C@@H]1CO[C@H](CNC(=O)c2cccs2)[C@H]1O | -6.649% |
| O=C(NC1CC1)[C@@H]1CCO[C@@H]2CCN(CC3CCC3)C[C@H]21.O=C(O)C(F)(F)F | -19.72% |
| CCc1ncc2c(n1)CN(Cc1nc3c(F)cccc3[nH]1)CC2 | -2.409% |
| CCc1nccc(CN2CCCC(c3nn(C)c(=O)n3CC)C2)n1 (stereo not drawn) | 16.29% |
| Cc1nc(CN(Cc2ccc3c(c2)OCCO3)C2CCCC2)no1 | 158.9% |
| CNc1cc(CNC(=O)c2ccccc2)nc(-c2ccncc2)n1 | -7.143% |
| CC(=O)N1CCCN(c2nccc(-c3c(C)nn(C)c3C)n2)CC1 | 41.92% |
| CCc1nccc(CN2CCC(CNC(=O)c3occc3C)C2)n1 (stereo not drawn) | -2.673% |

| SMILES | Percent Effect |
| --- | --- |
| Cc1nc[nH]c1CN1C[C@@H]2CC[C@H](C1)N(C(=O)CCNS(C)(=O)=O)C2 | -6.405% |
| COCCN1CCC2(CC1)CN(C(=O)C1CC1)c1ccc(F)cc12.O=C(O)C(F)(F)F | -7.452% |
| Cc1cnn(CC2CCN(CC(O)CN3CCC(C)CC3)CC2)c1 (stereo not drawn) | 0.7757% |
| O=S(=O)(CCNCc1cccc2c1OCCO2)N1CCOCC1 | -15.52% |
| CC(CC#N)N(C)Cc1ccccc1F (stereo not drawn) | 11.31% |
| CCC(C(=O)NC1(COC)CCCC1)n1cccn1 (stereo not drawn) | 10.41% |
| CCOc1ccc(NC(=O)NCc2cccnc2OCC)cc1 | 105.6% |
| COCCOc1ncccc1-c1noc([C@@H]2CCCN2C2CCC2)n1 | -10.03% |
| CCCn1nc2c(cc1=O)CN(Cc1c(C)noc1C)CC2 | -3.39% |
| CC(C)OCCn1nnnc1Cc1ccc(Br)cc1 | -13.25% |
| COCCN1CC2(CCCN(C(=O)NCCc3cccs3)C2)CCC1=O (stereo not drawn) | 2.041% |
| c1ccc(CCN2CCOC(CNc3cccnn3)C2)nc1 (stereo not drawn) | 95.59% |
| OC1(CN2CCCCC2)CCN(c2nccc(C(F)(F)F)n2)C1 (stereo not drawn) | 108.3% |
| Cc1nccn1C1CCCN(C(=O)CCCNc2ncccn2)C1 (stereo not drawn) | 106.9% |
| CCCOc1cc(C)ccc1NC(=O)NCCC(=O)N(C)C | -7.738% |
| Cn1nc(COc2cccnc2)c2c1CCN(Cc1ccco1)C2.O=C(O)C(F)(F)F.O=C(O)C(F)(F)F | -12.77% |
| CCCn1ncc(C(=O)N(Cc2cccnc2)C[C@@H]2CCC(=O)N2)c1C | -6.874% |
| O=C(NCC1CC2(CO1)CN(c1nncs1)C2)C1CCC1 (stereo not drawn) | 113.3% |
| CN(C)CCO[C@H]1CN(Cc2ccco2)[C@@H]2COC[C@H]12.O=C(O)C(F)(F)F.O=C(O)C(F)(F)F | 94.89% |
| CC(=O)NC1CCCN(C(=O)NCc2ccc(-c3ccn[nH]3)cc2)C1 (stereo not drawn) | 11.01% |
| COc1ccc(OC)c(CNC2CCCN(c3cccnn3)C2)c1 (stereo not drawn) | -14.68% |

| SMILES | Percent Effect |
| --- | --- |
| c1ccc(-c2ncn(CCCN3CCOCC3)c2-c2ccncc2)cc1 | -9.931% |
| CSc1nccc(N2CCN(C)C3(CCC(=O)N(CC4CC4)CC3)C2)n1 (stereo not drawn) | -14.1% |
| CNC(=O)c1noc(Cn2ncc3ccccc3c2=O)n1 | -3.773% |
| O=C1OC2(CCNCC2)CN1CC(=O)N1CCCC1c1nccs1 (stereo not drawn) | 1.843% |
| OCCCN1CCc2[nH]nc(C(c3ccccc3)c3ccccc3)c2C1 | -10.74% |
| COc1coc(CN2CCCC(CCc3ccc(F)c(F)c3)C2)cc1=O (stereo not drawn) | 29.51% |
| O=C(OCCNc1ncccn1)c1ccc(Cl)s1 | -0.7929% |
| COCCn1cnc2ccc(NC(=O)C3CC3)cc2c1=O | 108.4% |
| Oc1nc(N2CCCC2)nc2c1CCN(Cc1cccnc1)CC2 | 121.5% |
| Cn1nnc2c1CCN(C(=O)C1CCC1)C2COCCN1CCCC1.O=C(O)C(F)(F)F (stereo not drawn) | -13.51% |
| CN(Cc1cccs1)C1CCC[C@@H]2CN(C(N)=O)C[C@H]12.O=C(O)C(F)(F)F (stereo partly drawn) | 5.173% |
| COc1ccc(COCC(O)CNC(=O)c2cnc(C)cn2)cc1 (stereo not drawn) | 4.456% |
| O=C(c1cc2c(s1)CCCC2)N1CCCC1Cn1cccn1 (stereo not drawn) | 141.2% |
| Cn1ccnc1CN1CCC(CNS(=O)(=O)c2cccnc2)C1 (stereo not drawn) | 2.394% |
| O=C(c1ccc2nncn2c1)N1CCCC(n2ccnc2)C1 (stereo not drawn) | 105.7% |
| CN(C)C(=O)C1CCC2(CCN(C(=O)Nc3ccc(F)cc3)CC2)O1 (stereo not drawn) | 104.3% |
| CSCC(=O)N1C[C@H]2CC[C@@H]1CN(C1Cc3ccccc3C1)C2 | 0.6506% |
| Cc1nc(CN2CC[C@H]3[C@H]2CCN3c2nncs2)cs1.O=C(O)C(F)(F)F.O=C(O)C(F)(F)F | 10.04% |
| CC(Nc1ccc(N2C(=O)CCCC2=O)cc1)c1ccc(C#N)cc1 (stereo not drawn) | -5.853% |
| CN(C)Cc1cnc2n1CCN(C(=O)Cc1cccc(F)c1)CC2.O=C(O)C(F)(F)F | -14.88% |
| CCC(C)NC(=O)CS(=O)(=O)Cc1nc(-c2cccs2)no1 (stereo not drawn) | 8.727% |
